Hits are enriched below; roughly 7.7% of the tested compounds scored in any of these assays.
Shh pathway inh = Hedgehog pathway signaling inhibitors, primary screen, luminescence, Shh-LIGHT2 cells, Gli-luciferase. 2.1% of 22,000 active. Shh-LIGHT2 Gli-luciferase reporter, 30 h. inhibition, % (no concentration beside the values);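 active = mean inhibition across valid replicates above about 65%, limit read from the data; inconclusive = mean under the limit, yet half or more replicates past it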;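 note: pathway switched on by Shh-conditioned medium diluted 1 in 25 in low serum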
NOMO-1 viab = NOMO-1 AML cell viability reduction, primary screen, STK33 inhibitor project, CellTiter-Glo luminescence; NOMO-1 AML viability, 72 h; inhibition, % (test concentration not listed); 7.5% of 37,000 active; AID 2330, 2010; in the data active = inhibition above about 80%; inconclusive = no clear call, values can overlap the other calls
PD-1 reverse act = activators reversing PD-1 mediated T-cell inhibition, primary screen, luminescence, primary human CD4 T cells, PD-L1 beads | AID 2316, 2010 | 29,000 tested, under 10 active | activation, % (no concentration beside the values) | CellTiter-Glo 96 h; call rule not given here;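 note: 0% = median vehicle wells and 100% = positive control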
Numbers without * were called inactive; ? = inconclusive; . = not tested or not shown.

SMILES | Shh pathway inh | NOMO-1 viab | PD-1 reverse act
CNC(=O)C(C)N(c1cc(C)cc(C)c1)S(C)(=O)=O (configuration not stated) | . | 23 | .
O=C(OCc1nc2ccccc2s1)c1ccc([N+](=O)[O-])cc1 | . | -4 | 2
Cc1ccc(N(CC(=O)Nc2ccccc2F)S(C)(=O)=O)cc1Cl | . | 9 | 0
C[C@@H]1CN([C@@H](C)CO)C(=O)Cc2cc(NC(=O)C3CC3)ccc2O[C@@H]1CN(C)Cc1ccc(C(=O)Nc2ccccc2N)cc1 | . | 82* | 0
COc1ccc(CN(C)C[C@H]2Oc3c(NC(=O)c4ccc(-c5nccs5)cc4)cccc3C(=O)N([C@H](C)CO)C[C@@H]2C)cc1 | 53 | 47 | .
O=C(CSc1nc(-c2ccccc2)cc(C(F)(F)F)n1)c1ccccc1 | . | 15 | 2
COc1ccccc1NC(=O)CSc1nnc(-c2cccc3ccccc23)n1-c1ccccc1 | . | 29 | 0
C[C@@H]1CN([C@H](C)CO)C(=O)c2cc(NS(=O)(=O)c3ccc(F)cc3)ccc2O[C@H]1CN(C)Cc1ccc(C(=O)Nc2ccccc2N)cc1 | . | 58 | -2
COC(=O)c1ccccc1NC(=O)COc1ccc(C)cc1C | . | 2 | -1
COc1ccccc1NC(=O)C(Cc1ccccc1)N1C(=O)C2C3c4ccccc4C(c4ccccc43)C2C1=O (configuration not stated) | . | 92* | 0
COC(=O)c1ccc(C)c(NC(=O)CN(c2ccc(Cl)c(Cl)c2)S(C)(=O)=O)c1 | . | 108* | -2
Oc1c(C(Nc2cccnc2)c2ccccc2F)ccc2cccnc12 (configuration not stated) | . | 116* | .
C[C@@H]1CN([C@H](C)CO)C(=O)c2cc(NC(=O)Nc3ccc4c(c3)OCO4)ccc2O[C@@H]1CN(C)Cc1ccc2c(c1)OCO2 | . | 28 | 1
Cc1ccc(S(=O)(=O)N(C)C[C@@H]2Oc3c(NC(=O)Nc4ccccc4)cccc3C(=O)N([C@@H](C)CO)C[C@@H]2C)cc1 | 107* | 21 | -1
COc1ccc(-c2nc(SCC(=O)Nc3cccc(F)c3)n[nH]2)cc1 | . | 22 | .
CC1(C)CC(=O)C=C(SCC(=O)Nc2cc(C(F)(F)F)cc(C(F)(F)F)c2)S1 | 92* | 103* | -2
C[C@H]1CN([C@@H](C)CO)C(=O)Cc2cc(NC(=O)Nc3ccc(C(F)(F)F)cc3)ccc2O[C@@H]1CN(C)C(=O)NC1CCCCC1 | 11 | 12 | 0
C[C@H]1CN([C@@H](C)CO)C(=O)c2cccc(NC(=O)c3ccc(-c4nccs4)cc3)c2O[C@@H]1CN(C)S(=O)(=O)c1ccccc1 | 21 | 26 | .
C[C@@H]1CN([C@H](C)CO)C(=O)Cc2cc(NC(=O)Nc3ccc(C(F)(F)F)cc3)ccc2O[C@@H]1CN(C)C(=O)NC1CCCCC1 | -16 | 112* | -2
COC(=O)c1ccc(NC(=O)CN(c2ccc(Cl)cc2C)S(C)(=O)=O)cc1 | . | 5 | 1
C[C@H](CO)N1C[C@H](C)[C@@H](CN(C)Cc2ccc(C(=O)Nc3ccccc3N)cc2)Oc2ccc(NC(=O)Cc3ccccc3)cc2C1=O | . | 4 | -1
c1nncn1N=C1CCCCC1 | -9 | 2 | 0
Cc1ccc(-c2csc3ncnc(SCC(=O)c4ccc(F)cc4)c23)cc1 | . | 24 | 0
C[C@H](CO)N1C[C@H](C)[C@H](CN(C)Cc2ccc(C(=O)Nc3ccccc3N)cc2)Oc2c(cccc2N(C)C)C1=O | . | 124* | 0
CSc1cccc(NC(=O)CN(C)S(=O)(=O)c2c(C)cc(C)cc2C)c1 | . | 16 | 0
SMILES | Shh pathway inh | NOMO-1 viab | PD-1 reverse act
Cc1ccc(-c2nnc(-n3cnc4cc(C)c(C)cc43)c3ccccc23)cc1 | . | 42 | 1
C[C@@H]1CN([C@H](C)CO)C(=O)c2cc(NS(=O)(=O)c3ccc(F)cc3)ccc2O[C@H]1CN(C)Cc1ccc(Oc2ccccc2)cc1 | . | 114* | .
Cc1cc(C)c2c(=O)[nH]c(SCC(=O)c3cccs3)nc2n1 | . | -11 | 3
O=C(C/C(=C1/CCc2ccccc2C1=O)c1ccccc1)c1ccccc1 | 103* | 115* | -1
O=C(/C=C/c1ccccc1)CC(=O)/C=C/c1ccccc1 | -12 | 58 | 0
CCC(=O)N1c2ccccc2-c2nnc(SC)nc2OC1c1ccccc1 (configuration not stated) | -9 | 33 | -1
Nc1cc2ncnc(Nc3cccc(Br)c3)c2cc1N | -38 | 12 | -1
O=C(Nc1cccc(NS(=O)(=O)c2cccc([N+](=O)[O-])c2)c1)c1cccs1 | . | 30 | .
C[C@@H]1CN([C@H](C)CO)C(=O)Cc2cc(N(C)C)ccc2O[C@H]1CN(C)Cc1ccc(C(=O)Nc2ccccc2N)cc1 | . | 127* | -2
Cc1cc(C)cc(N(C(C)C(=O)Nc2cccc3ccccc23)S(C)(=O)=O)c1 (configuration not stated) | . | 1 | -2
Cc1ccc2cccc(OCc3nnc(SCC(N)=O)n3C)c2n1 | . | -5 | 1
CC(C)(C)N1Sc2ccccc2NC1=S | -31 | 9 | 7
CCc1nc(SCC(=O)OC)c2c3c(sc2n1)CCCC3 | . | 25 | 1
C[C@@H]1CCCCO[C@H](CN(C)Cc2ccc(C(F)(F)F)cc2)[C@@H](C)CN([C@H](C)CO)C(=O)c2cc(NS(=O)(=O)c3cccs3)ccc2O1 | 29 | 77 | .
C[C@H](CO)N1C[C@H](C)[C@H](CN(C)Cc2ccc(C(F)(F)F)cc2)Oc2ccc(NC(=O)Nc3ccccc3)cc2CC1=O | . | 86* | .
Cc1ccc(-n2sc3ccccc3c2=O)cc1 | 10 | 141* | -6
COC(=O)[C@H](Cc1ccc(O)cc1)NC(=O)c1cccc(Cl)c1 | -16 | 110* | -23
O=C(ON1C(=O)c2ccccc2C1=O)c1ccco1 | . | 115* | -3
CC1(C)C(=O)C=C[C@@]2(C)C1CC(=O)[C@]1(C)C2CC[C@@]2(C)[C@H](c3ccoc3)OC(=O)[C@H]3O[C@]321 (some centres not stated) | 24 | 88* | .
O=C(CSc1nnnn1-c1cccc(C(=O)O)c1)Nc1ccccc1F | . | -16 | 1
CC(C)(C)c1ccc(-c2n[nH]c(S(C)(=O)=O)c2C#N)cc1 | . | 18 | -1
COc1cc2c(cc1NC(=O)CSc1nnc(-c3cnccn3)n1-c1ccccc1)oc1ccccc12 | . | 53 | 0
C=CC(C)(C)c1[nH]cnc1/C=C1\NC(=O)C(C(C)C)NC1=O (configuration not stated) | -6 | 106* | 1
C[C@@H]1CN([C@H](C)CO)C(=O)c2cc(NC(=O)Nc3ccc(C(F)(F)F)cc3)ccc2O[C@@H]1CN(C)C(=O)Nc1ccc2c(c1)OCO2 | 4 | 95* | -1
C[C@H]1CN([C@@H](C)CO)C(=O)c2cc(NC(=O)Cc3ccccc3)ccc2O[C@H]1CN(C)Cc1ccc2c(c1)OCO2 | . | 95* | -1
C[C@@H]1CN([C@H](C)CO)C(=O)c2cc(NC(=O)Cc3ccccc3)ccc2O[C@@H]1CN(C)Cc1ccc(C(=O)Nc2ccccc2N)cc1 | . | 105* | -3
O=C(COc1ccccc1)Nc1ccc(Cl)cc1C(=O)O | . | 23 | .
COc1ccc(S(=O)(=O)Nc2cc(C)cc(C)c2)cc1 | -11 | 96* | 0
C[C@@H]1CN([C@H](C)CO)C(=O)c2cccc(NC(=O)Nc3ccc(C(F)(F)F)cc3)c2O[C@@H]1CN(C)Cc1ccc(-c2ccccc2)cc1 | -39 | ? | -2

Bioassay records (PubChem)
